From PubChem BioAssay (Tox21) come the findings set out here.

Each structure is given as a SMILES string. A number with no mark means an inactive call. Results filed as inconclusive are left out. The source made the active and inactive calls. Unless noted, calls follow the shape of the dose curve; as a rule, active = well fitted curve in the direction sought with a large enough effect in the repeat runs; inconclusive = weak or mixed curves; inactive = no such curve, though single readings can be large; an effect the other way counts as inactive or inconclusive.

In test [1] the target is Nuclear receptor subfamily 1 group I member 3 (Homo sapiens) (UniProt Q14994). The experiment in a line: qHTS assay to identify small molecule agonists of the constitutive androstane receptor (CAR) signaling pathway (AID 1224839).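 Also: HepG2 cells stably carrying human CAR and a CYP2B6 luciferase reporter; nearly all actives have a fitted effect of over 15% in size.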 Particulars: HepG2 hCAR CYP2B6-luciferase, agonist mode, 24 h; series mostly up to 92.4 µM. In short, it runs like this: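 HepG2-CYP2B6-hCAR cells, 2500/well, 4 h pre-incubation; compounds 15 conc.; PK11195 0.75 uM final; 24 h, 37 C/5% CO2; ONE-Glo luciferase read.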

A short description of test [2]: qHTS assay to identify small molecule agonists of the hypoxia (HIF-1) signaling pathway - cell viability counter screen (AID 1224844; calls by dose curve; also: nearly all actives have a fitted effect of over 50% in size). The note with it: HRE-bla ME-180 viability, CellTiter-Glo luminescence, 17 h; series mostly up to 76.8 µM. The essentials:
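Cytotoxicity was measured in parallel with the HRE-driven beta-lactamase readout: after 17 hrs of compound exposure at 37C, HRE-bla ME-180 cells received CellTiter-Glo and luminescence was recorded 30 min later.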
Background: In qHTS, concentration-response curves come from the screen itself.

Test [3] in a line: qHTS assay to identify small molecule agonists of H2AX (AID 1224845; active = well fitted activation curve with a large enough effect in the signal ratio in the repeat runs, not every such curve was filed as active; the % refers to the signal ratio). Particulars: CHO-K1 phospho-H2AX Ser139 HTRF, 3 h; series mostly up to 154 µM. The essentials:
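Wild-type CHO-K1 cells plated overnight, then exposed 3 hr at 37C to compounds at 15 concentrations (0.76% DMSO). Lysed, then HTRF anti-pH2AX(S139)-cryptate/anti-H2AX-d2 detection after 24 hr at room temperature; emissions 665 and 620 nm.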

Test [4] is described as follows: qHTS assay to identify small molecule agonists of the hypoxia (HIF-1) signaling pathway (AID 1224846; active = well fitted activation curve with a large enough effect in the signal ratio in the repeat runs, not every such curve was filed as active; the % refers to the signal ratio). Particulars: HRE-bla ME-180 cells, beta-lactamase ratio, 17 h; series mostly up to 76.8 µM. In short, it runs like this: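 Compounds from the Tox21 10K library, dissolved in DMSO, are tested for induction of a hypoxia response element–controlled beta-lactamase reporter in ME-180 cells. Exposure lasts 17 hrs at 37C after a 5 hr settling period, followed by CCF4-AM FRET substrate.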

The nature of test [5]: qHTS assay to identify small molecule agonists of H2AX - cell viability counter screen (AID 1224847; calls by dose curve; also: nearly all actives have a fitted effect of over 30% in size; also: potency is read from the fitted curve at half-maximal effect). The note with it: CHO-K1 viability, CellTiter-Glo luminescence, 3 h; series mostly up to 154 µM. The essentials: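 Cells plated first: CHO-K1, 1000 per well in 10% FBS medium, incubated overnight at 37C. Then 15-point compound titration added (final DMSO 0.76%) for 3 hr. Finally CellTiter-Glo added and luminescence read.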

Test [6] is described as follows: qHTS RealTime-Glo MT Cell Viability Assay in HepG2 cells - 24 hour (AID 1224867). Also: nearly all actives have a fitted effect of over 50% in size. The note with it: RealTime-Glo luminescence; series mostly up to 76.8 µM. In short, it runs like this: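 HepG2 cells (600/well) were dispensed with RealTime-Glo reagents, incubated 5 h at 37 °C, then treated with compounds in DMSO for up to 40 h. Nonlytic NanoLuc luminescence reflecting viable cells was read at each stated time point.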

A short description of test [7]: qHTS RealTime-Glo MT Cell Viability Assay in HEK293 cells - 32 hour (AID 1224868). Also: top concentration of the series differs between compounds; nearly all actives have a fitted effect of over 50% in size. The note with it: RealTime-Glo luminescence; series mostly up to 76.8 µM. In short, it runs like this:
(§1)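 HEK293 cells seeded with NanoLuc/prosubstrate reagent, rested 5 h at 37 C, then dosed and kept at 37 C up to 40 h. Nonlytic real-time luminescence from viable cells read at 0, 8, 16, 24, 32 and 40 h.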

A short description of test [8]: A CellTox Green Cytotoxicity Assay to monitor cytotoxicity in HEK293 cells - 0 hour (AID 1224869). Also: nearly all actives have a fitted effect of over 50% in size. Particulars: CellTox Green fluorescence; series mostly up to 76.8 µM. The essentials:
(§2)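 Cells (HEK293, 600/well) and dye reagent are dispensed together. After 5 h at 37 C, 23 nL compound is pinned in. Plates stay at 37 C for 40 h with fluorescence read at 0h, 8h, 16h, 24h, 32h and 40h.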

Test [9] can be described thus: A CellTox Green Cytotoxicity Assay to monitor cytotoxicity in HEK293 cells - 40 hour (AID 1224871). Also: nearly all actives have a fitted effect of over 45% in size. Particulars: CellTox Green fluorescence; series mostly up to 76.8 µM. The essentials:
as §2

Test [10] is described as follows: qHTS RealTime-Glo MT Cell Viability Assay in HEK293 cells - 16 hour (AID 1224872). The note with it: RealTime-Glo luminescence; series mostly up to 76.8 µM. The essentials: as §1
Test [11] in a line: qHTS RealTime-Glo MT Cell Viability Assay in HepG2 cells - 8 hour (AID 1224873). Also: nearly all actives have a fitted effect of over 55% in size. The note with it: RealTime-Glo luminescence; series mostly up to 76.8 µM. The essentials:
(§3)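 HepG2 cells mixed with RealTime-Glo MT reagents (NanoLuc plus cell-permeant prosubstrate) were seeded at 600 cells/well, incubated 5 h at 37 C/5% CO2, then pinned with compounds in DMSO; nonlytic luminescence tracked viability during 40 h treatment.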

Test [12] in a line: qHTS RealTime-Glo MT Cell Viability Assay in HEK293 cells - 40 hour (AID 1224874). Also: nearly all actives have a fitted effect of over 50% in size. Particulars: RealTime-Glo luminescence; max response: stronger effect = lower value. In short, it runs like this:
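Real-time viability in HEK293: signal arises when living cells convert a prosubstrate for NanoLuc in the medium, so luminescence tracks viable cell number. Compound (23 nL, DMSO) added 5 h post-seeding; kinetic reads at 0–40 h, 37 C.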

Test [13] is described as follows: A CellTox Green Cytotoxicity Assay to monitor cytotoxicity in HEK293 cells - 24 hour (AID 1224875). Also: nearly all actives have a fitted effect of over 45% in size. The note with it: CellTox Green fluorescence; series mostly up to 76.8 µM. In short, it runs like this: as §2
The nature of test [14]: qHTS assay to identify small molecule antagonists of the estrogen related receptor signaling pathway with the pleiotropic PPARgamma coactivator (PGC) from Tox21 10K library - cell viability counter screen (AID 1224840; active = well fitted cell-killing curve with a large enough effect in the repeat runs, not every such curve was filed as active; also: nearly all actives have a fitted effect of over 40% in size). The note with it: PGC/ERR reporter cells viability, CellTiter-Fluor, 17.5 h; series mostly up to 92.4 µM. The essentials: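 Multiplexed viability counter screen in the PGC/ERR cell line: cells treated with DMSO-dissolved compounds for 17.5 hours at 37 C, then viability measured as CellTiter-Fluor fluorescence.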

A short description of test [15]: qHTS assay to identify small molecule antagonists of the estrogen related receptor signaling pathway with the pleiotropic PPARgamma coactivator (PGC) from Tox21 10K library (AID 1224841; call rule not given here). Particulars: PGC/ERR reporter cell line, ONE-Glo luciferase, 18 h; series mostly up to 92.4 µM. In short, it runs like this: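 Steps: plate 2,000 PGC/ERR cells per well; incubate 6 h at 37 C with 5% CO2; transfer compounds from DMSO stocks by pin tool; incubate 18 h at 37 C; add One-Glo; measure luminescence 30 min later.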

Test [16] is described as follows: qHTS assay to identify small molecule agonists of the estrogen related receptor signaling pathway with the pleiotropic PPARgamma coactivator (PGC) from Tox21 10K library (AID 1224842). Also: nearly all actives have a fitted effect of over 15% in size. Particulars: PGC/ERR reporter cell line, luciferase ONE-Glo, 18 h; series mostly up to 92.4 µM. The essentials:
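PGC/ERR reporter cells (NTP line) were seeded 2,000 per well, rested 6 h at 37 C/5% CO2, then pin-dosed with compounds in DMSO for 18 h at 37 C; luciferase read by One-Glo luminescence after 30 min at room temperature.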

For test [17], the target named is Thyrotropin receptor (Homo sapiens) (UniProt P16473). Put plainly: qHTS assay to identify small molecule agonists of the thyroid stimulating hormone receptor (TSHR) signaling pathway (AID 1224843; calls by dose curve; also: nearly all actives have a fitted effect of over 45% in size). Particulars: TSHR-HEK293 cells, cAMP HTRF, agonist mode, 30 min; series mostly up to 92.4 µM. The essentials:
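Compounds are titrated over 15 concentrations, in triplicate, onto TSHR-HEK293 cells seeded at 800/well. Plates sit 30 min at room temperature before cAMP-d2 and anti-cAMP cryptate are added; signal is read after a further hour.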

A short description of test [18]: qHTS assay to identify small molecule antagonists of the estrogen related receptor (ERR) signaling pathway from Tox21 library (AID 1224848). Also: nearly all actives have a fitted effect of over 50% in size. The note with it: ERR reporter cell line, luciferase antagonist mode, 18 h; series mostly up to 92.4 µM. The essentials:
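First, 2,000 ERR cells per well were plated and held 6 h at 37 C/5% CO2. Next, compounds in DMSO were pinned in and left 18 h at 37 C. Finally, ONE-Glo was added and luminescence read after 30 min at room temperature.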

Test [19] is described as follows: qHTS assay to identify small molecule agonists of the estrogen related receptor (ERR) signaling pathway from Tox21 library (AID 1224849; calls by dose curve; also: nearly all actives have a fitted effect of over 15% in size). Particulars: ERR reporter cell line, ONE-Glo luciferase, 18 h; series mostly up to 92.4 µM. The essentials:
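Cells carrying the ERR reporter were plated and allowed to settle for 6 h, exposed to library compounds for 18 h at 37 C, then lysed with ONE-Glo and luminescence measured.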

Test [20] in a line: qHTS RealTime-Glo MT Cell Viability Assay in HepG2 cells - 40 hour (AID 1224870). Also: nearly all actives have a fitted effect of over 50% in size. Particulars: RealTime-Glo luminescence; series mostly up to 76.8 µM. The essentials: as §3
% is scaled to controls: 0 for no effect and ±100 for the full control effect.

Nuclear receptor subfamily 1 group I member 3 (Homo sapiens), sequence (Q14994 whole entry, looked up): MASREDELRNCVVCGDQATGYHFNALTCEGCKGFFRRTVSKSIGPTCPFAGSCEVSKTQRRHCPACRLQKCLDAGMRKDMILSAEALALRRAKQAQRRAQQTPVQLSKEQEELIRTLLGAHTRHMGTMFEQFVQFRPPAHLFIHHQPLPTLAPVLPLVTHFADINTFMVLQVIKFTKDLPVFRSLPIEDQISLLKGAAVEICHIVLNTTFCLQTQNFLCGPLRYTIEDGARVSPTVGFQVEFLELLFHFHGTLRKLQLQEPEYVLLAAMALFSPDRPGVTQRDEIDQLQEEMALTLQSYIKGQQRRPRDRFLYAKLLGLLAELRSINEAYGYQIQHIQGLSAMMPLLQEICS
Thyrotropin receptor (Homo sapiens), sequence (P16473 whole entry, looked up): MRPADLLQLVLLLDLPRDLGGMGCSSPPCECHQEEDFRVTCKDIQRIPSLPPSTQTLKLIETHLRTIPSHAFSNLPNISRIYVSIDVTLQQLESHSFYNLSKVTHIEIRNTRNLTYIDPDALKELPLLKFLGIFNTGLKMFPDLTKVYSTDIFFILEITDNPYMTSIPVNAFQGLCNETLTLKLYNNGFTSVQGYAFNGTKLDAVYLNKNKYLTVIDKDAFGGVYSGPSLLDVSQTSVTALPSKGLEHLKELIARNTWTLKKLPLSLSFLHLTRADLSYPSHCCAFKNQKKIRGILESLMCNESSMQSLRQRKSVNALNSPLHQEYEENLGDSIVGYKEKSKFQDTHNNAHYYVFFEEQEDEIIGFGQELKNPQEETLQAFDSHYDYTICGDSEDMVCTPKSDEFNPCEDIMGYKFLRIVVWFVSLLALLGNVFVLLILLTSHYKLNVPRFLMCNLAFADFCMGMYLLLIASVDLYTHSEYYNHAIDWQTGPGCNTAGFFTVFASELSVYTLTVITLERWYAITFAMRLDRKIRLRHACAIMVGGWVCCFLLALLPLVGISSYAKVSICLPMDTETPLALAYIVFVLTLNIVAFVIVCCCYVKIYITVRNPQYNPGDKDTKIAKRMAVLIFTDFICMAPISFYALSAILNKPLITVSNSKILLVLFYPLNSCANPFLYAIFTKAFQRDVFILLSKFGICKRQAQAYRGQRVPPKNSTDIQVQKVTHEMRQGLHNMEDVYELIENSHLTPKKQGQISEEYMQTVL

As to `CCC(=O)OCCC(C)CCC=C(C)C` (centres undefined), the Potency result in test [1], in [5], in test [7], in [8], in test [9] and in test [10] was “inactive” each time. Also, in [13], the Potency result was “inactive”. For the same molecule, the molecule was called inactive in [2], in test [3], in test [4], in test [6] and in test [11]. In [12], the max response is -5.38%.
Regarding `CCCCCCCCCCCCCCCCCCN(C)C`, the result in [14], in test [16], in [17], in [2], in [3] and in test [4] was inactive. The molecule was classed as inactive in [19], in test [6], in test [20] and in test [11]. The Potency result in test [15], in test [5], in test [18], in [7], in [8] and in test [10] was “inactive” each time. The max response in test [12] was 0.677%.
As to `COc1ccc(N=Nc2cc(C)c(N=Nc3ccc(S(=O)(=O)O)cc3)cc2OC)cc1`, the Potency entry in test [1], in [7], in [8], in test [9], in [10] and in [13] was “inactive” each time. In addition, the outcome in test [3], in test [4], in [6], in [20] and in test [11] was inactive. In test [5], the Potency is 101 µM (active). Further, the max response in [12] is -2.91%.
Regarding `O=CN1CCOCC1`, the molecule was classed as inactive in test [14], in test [16], in test [17], in test [2], in test [3] and in test [4]. Further, the molecule was classed as inactive in [19], in test [6], in test [20] and in test [11]. The Potency result in [15], in test [5], in [18], in test [7], in test [8] and in [9] was “inactive” in each case. Moreover, the Potency entry in test [10] is “inactive”. The max response in [12] is 10.7%.
Regarding `C=CCOCC(CO)(COCC=C)COCC=C`, the molecule was called inactive in test [14], in test [16], in test [17], in test [2], in [3] and in test [4]. Also, the call in test [19], in [6], in test [20] and in test [11] was inactive. Also, the Potency result in test [15], in test [5], in test [18], in [7], in test [8] and in [9] was “inactive” throughout. Besides, the Potency result in [10] and in test [13] was “inactive” in each case. Moreover, the max response in test [12] is 0.319%.
Consider `NC(=O)NNC(N)=O`, for which the outcome in test [14], in [16], in test [17], in test [2], in test [3] and in test [4] was inactive. Besides, the call in [19], in test [6] and in test [11] was inactive. The Potency result in test [15], in test [5], in test [18], in test [7], in [8] and in [9] was “inactive” each time. In addition, the Potency result in test [10] and in test [13] was “inactive” throughout. For the same molecule, the max response in test [12] was 19.6%.
On to `NS(=O)(=O)c1cc2c(cc1Cl)NC(CC1CCCC1)NS2(=O)=O` (centres undefined), for which the Potency result in [1], in test [5], in test [7], in [8], in test [9] and in [10] was “inactive” in each case. Besides, the Potency result in test [13] is “inactive”. Moreover, the molecule was called inactive in test [17], in [2], in test [3], in test [6], in test [20] and in [11]. Besides, the max response in test [12] was 5.55%.
In the case of `NC(=O)C1(N2CCCCC2)CCN(CCCC(=O)c2ccc(F)cc2)CC1`, the molecule was called inactive in test [14], in test [16], in [17], in test [2], in test [3] and in test [19]. Besides, the molecule was called inactive in test [6], in test [20] and in [11]. In addition, the Potency result in [15], in [5], in [18], in test [7], in test [8] and in [9] was “inactive” throughout. Besides, the Potency entry in test [10] was “inactive”. Also, the max response in [12] is -22.3%.
